Among all 320,000 compounds or so, about 2,100 (0.66%) were called active. About 53% were inconclusive and are not listed. Calls come from the whole dose curve; as a rule, active = well fitted inhibition curve with a large enough effect in the signal ratio, with a control signal flat (not every such curve was filed as active); inconclusive = small, poorly fitted or top-dose-only effect, or effect the other way, or a change in a side signal; inactive = flat fitted curve, though single readings scatter; the % refers to the signal ratio. The sample as a whole holds a higher share of actives than the screen did.
Experiment: qHTS Assay for Lipid Storage Modulators in Drosophila S3 Cells;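 for cell number change: cells counted by Cell Tracker Red CMTPX staining in the red channel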; for lipid storage change, negative = inhibition: % is set by controls: 0 for no effect and ±100 for the full control effect
Settings: BODIPY lipid droplet fluorescence, 18-24 h, cells fed with added oleic acid; cell number change: measured here: cell count max response; series mostly up to 46.1 µM; lipid storage change, negative = inhibition: at the top concentration
Procedure, shortened: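 Drosophila S3 cells loaded with oleic acid (400 uM, as added) and compounds at several concentrations; lipid droplets imaged by 488-nm laser-scanning cytometry, 500–530 nm intensity and object ratio to cell channel. Percent activity normalized to 20 uM Triacsin C.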
Potency is the fitted concentration of half-maximal effect.

SMILES	lipid storage change, negative = inhibition	cell number change	Potency	outcome
CCOC(=O)C1CCN(C(=O)C(CCSC)NC(=O)COc2ccccc2)CC1 (configuration not stated)	-10.9% (inactive)	22.1%		
Cc1ccc(OCc2ccc(C(=O)NCC3CCCO3)cc2)cc1 (configuration not stated)	8.3% (inactive)	13.4%		
CCOC(=O)c1ccccc1NC(=S)N1CCC(C)CC1	29.6% (inactive)	-4.08%		
CCOc1ccc(-n2ccnc(SCC(=O)NCCc3ccccc3)c2=O)cc1	22.2% (inactive)	-8.43%		
N#CC1(NC(=O)COc2cc(F)ccc2[N+](=O)[O-])CCCCC1		-12.3%	11.6 µM (active)	
CCn1c(SCC(=O)Nc2sc3c(c2C#N)CCC(C(C)(C)C)C3)nnc1-c1ccco1 (configuration not stated)	-2.66% (inactive)	-7.68%		
CCCN(CC(=O)Nc1ccccc1OC)C(=O)C1CCCC1			3.66 µM (active)	
CCOc1ccccc1NCc1cc(=O)oc2cc(C)c(O)cc12		-1.8%	3.66 µM (active)	
Clc1ccc(-c2nnc(Sc3nc4ccccc4o3)c3ccccc23)cc1	4.25% (inactive)	-12.5%		
Cc1ccc(S(=O)(=O)N(C)c2nc3ccccc3[nH]c2=S)cc1	-4.12% (inactive)	4.96%		
CCN1C(=NCc2ccco2)N[C@@H](c2cccc(F)c2)C(C(=O)OC)=C1C	-18% (inactive)	16.3%		
CC(C)c1ccc(NC(=O)C(c2ccccc2)N2CCN(C(=O)c3ccco3)CC2)cc1 (configuration not stated)		-35.1%	20.6 µM (active)	
CCN(c1ccccc1)S(=O)(=O)c1cc([N+](=O)[O-])ccc1N	0.407% (inactive)	7.82%		
O=C(N[C@@H](Cc1ccccc1)C(=O)OCc1ccccc1)c1nc[nH]c1C(=O)N[C@@H](Cc1ccccc1)C(=O)OCc1ccccc1			3.26 µM (active)	
CCC(=O)Nc1ccc(NC(=O)CSc2nnnn2-c2ccc3c(c2)OCCO3)cc1	7.85% (inactive)	5.29%		
COc1ccc(Nc2nc(Cl)nc(Nc3ccc(OC)cc3OC)n2)c(OC)c1	-9.46% (inactive)	-11.9%		
Cc1ccccc1COC(=O)c1nn(-c2ccccc2)nc1N	-1.71% (inactive)	3.63%		
COc1cc(OC)c(NC(=O)C(=O)CC(=O)c2ccc(C)cc2C)cc1Cl	-15.5% (inactive)	-12.6%		
CCN1CCc2c(sc(NC(=O)c3ccc4ccccc4c3)c2C(N)=O)C1	-25.3% [at 0.369 µM] (inactive)	-8.56%		
COc1ccc(C(=O)CCN2CCCC(C)C2)cc1 (configuration not stated)		-14.2%	11.6 µM (active)	
CNC(=O)/C(C#N)=C\c1ccc(CNS(=O)(=O)c2ccc(Cl)cc2)o1	-15.4% (inactive)	-11.3%		
COc1ccccc1NS(=O)(=O)c1ccc2oc(SCc3ccc(F)cc3)nc2c1	-11.7% (inactive)	-19.8%		
CCN(CC)CCNC(=O)c1cc(Br)c(N)cc1OC	1.26% (inactive)	6.76%		
COc1ccc(NC(=O)Cn2nnc(C(=O)NCCc3ccccc3)c2N)c(OC)c1		6.1%		inactive

SMILES	lipid storage change, negative = inhibition	cell number change	Potency	outcome
CCOc1cc(/C=N/NC(=O)c2ccccn2)ccc1OC(=O)c1ccc(F)cc1		5.41%		inactive
O=c1[nH]c(=O)c2nnc(N/N=C\c3ccc(O)cc3)nc2[nH]1	1.17% (inactive)	-0.285%		
CCOC(=O)C1[C@H]2C(=O)N(C(C)c3ccc(OC)cc3)C[C@]23C=C[C@H]1O3 (some centres not stated)	4.99% (inactive)	-3.61%		
CC1CC(NC(=O)c2cc3c(=O)n4ccccc4nc3n2C)CC(C)(C)C1 (configuration not stated)		3.3%	18.4 µM (active)	
Cc1nc(=O)c(-c2ccccc2)c(C)n1-c1ccc(O)cc1	-123% (inactive)	0.899%		
Cc1cccc(CS(=O)(=O)c2ncc(Cl)c(C(=O)Nc3c(C)cccc3C)n2)c1		14.9%		inactive
O=S(=O)(c1cccc2nsnc12)N1CCN(Cc2ccccc2)CC1		1.32%	6.51 µM (active)	
CN(CC(=O)NCCN1CCN(Cc2ccccc2)CC1)S(=O)(=O)c1cccc2nsnc12	-4.25% (inactive)	3.2%		
C=CCc1ccc(OCCCCNC2CCCC2)c(OC)c1	-10.2% [at 9.22 µM] (inactive)	-17.8%		
COc1ccc(CNC(=O)CN2C(=O)NC(C)(c3cccc(Br)c3)C2=O)cc1 (configuration not stated)	11.7% (inactive)	15.2%		
Cc1cc(C)cc(NC(=O)N2CCN(S(C)(=O)=O)CC2)c1		5.38%		inactive
CCC1CCCCN1CCCNC(=O)c1ccc(/C=C2/Sc3ccccc3NC2=O)cc1 (configuration not stated)		-7.79%	5.17 µM (active)	
CC1CCN(C(=O)C2CCN(c3ncnc4c3nc3n4CCCCC3)CC2)CC1		-15%	3.66 µM (active)	
CCO[C@@H]1OC(C(=O)NCc2nc3ccccc3[nH]2)=C[C@H](C)[C@H]1CCCO		-18.5%		inactive
COc1ccc(C2CC(c3cccs3)=NN2C(=O)COC(=O)C2CCCCC2)cc1OC (configuration not stated)				inactive
CCOC(=O)C1=C(COC(=O)/C=C/c2cccc(OC)c2OC)NC(=O)NC1C (configuration not stated)				inactive
Nn1cc(-c2ccccc2)nc1SCC(=O)NCC(F)(F)F				inactive
Oc1cccc(CCC2CCCCN2Cc2cn[nH]c2-c2ccc3c(c2)OCO3)c1 (configuration not stated)	16.7% (inactive)	7.37%		
Cn1nc([N+](=O)[O-])nc1Sc1ccc(Cl)cc1	-10.4% (inactive)	9.49%		
O=C(O)CN1C(=O)CSc2ccccc21	-0.578% (inactive)	2.34%		
O=[N+]([O-])c1ccccc1S(=O)(=O)N1CCCCC1			3.66 µM (active)	
COc1ccccc1NC(=O)C1CCCN(S(=O)(=O)c2cnc[nH]2)C1 (configuration not stated)	7.37% (inactive)	1.66%		
CCN(c1ccccc1)S(=O)(=O)c1cc(NC(=O)COC(=O)C2CC2)ccc1Cl	4.21% (inactive)	6.19%		
CCC(=O)Nc1ccccc1-c1nc2ccccc2[nH]c1=O		-8.79%		inactive

SMILES	lipid storage change, negative = inhibition	cell number change	Potency	outcome
O=C(C(c1ccccc1)c1ccccc1)N1CC[C@@]2(O)CCCC[C@H]2C1	-7.45% (inactive)	-2.81%		
CCC(=O)Nc1ccc2oc(-c3cccnc3)nc2c1	6.31% (inactive)	17.6%		
COc1cc2c(cc1OC)CN(C(=S)Nc1ccc(C)cc1C)CC2	-12.4% (inactive)	-5.84%		
O=C(CSC1=NS(=O)(=O)c2cc(Cl)ccc2N1)Nc1ccccc1F	1.27% (inactive)	0.0379%		
CN(C)C(CNC(=O)c1cc(S(=O)(=O)N(C)c2ccc(F)cc2)ccc1Cl)c1ccco1 (configuration not stated)	19.2% (inactive)			
CC1=C(C)CC(C(=O)Nc2ccc3c(c2)OCO3)C(C(=O)O)C1 (configuration not stated)	14.7% (inactive)	-0.481%		
Clc1ccc2c(N/N=C/c3cccnc3)ccnc2c1				inactive
COC(=O)/C=C1\SC(=NC(=O)c2cccc(Cl)c2)NC1=O	-25.1% (inactive)	-23.4%		
CSc1cccc(NC(=O)C2CC(=O)N(Cc3ccccc3)C2)c1 (configuration not stated)	6.25% (inactive)	8.1%		
O=C(CCc1nc2ccccc2c(=O)[nH]1)OCc1cccc(C(F)(F)F)c1	-1.93% (inactive)	-19.1%		
CN(C)CCCNS(=O)(=O)c1ccc(N2CCN(Cc3ccc4c(c3)OCO4)CC2)c([N+](=O)[O-])c1		-3.81%		inactive
CCC(C)NC(=O)CSc1c2c(nc3ccccc13)CCCC2 (configuration not stated)	-0.588% (inactive)	-7.84%		
Cc1ccc(CNC(=O)CSc2nccn(-c3ccc(C)c(F)c3)c2=O)cc1		-20%	14.6 µM (active)	
CCOc1cc(C2C(C(=O)c3ccc(C)o3)=C(O)C(=O)N2CCc2ccccc2)ccc1O (configuration not stated)	16.1% (inactive)			
COc1ccc(Cc2nc3ccc(C(=O)NC(C)c4cn(C)nc4C)cc3o2)cc1 (configuration not stated)		-22.9%		inactive
Cc1ccsc1-c1nc(CN2CCCC2c2ccc(F)cc2)c(C)o1 (configuration not stated)	8.98% (inactive)	4.95%		
COc1ccc(OC)c(NC(=O)c2cc3n(n2)C(C(F)(F)F)CC(c2ccc4c(c2)OCO4)N3)c1 (configuration not stated)		16.6%		inactive
CCCN(CCC)S(=O)(=O)c1nc2nc(C)cc(C)n2n1	-0.0183% (inactive)	8.75%		
Cc1c(C(=O)NCc2cccnc2)sc2nc(-c3ccccc3)cn12	-2.55% (inactive)	-2.88%		
Cc1ccnc(NC(=O)c2ccc([N+](=O)[O-])s2)c1		-22%	11.2 µM (active)	
O=C(CCN1C(=O)/C(=C\c2ccc(F)cc2)SC1=S)Nc1ccccc1				inactive
CNc1cc(C)c(C#N)c2nc3ccccc3n12		-18.9%		inactive
CCn1c(COc2ccccc2C(N)=O)nc2ccccc21	-2.01% (inactive)	-13.5%		
CCN1C(=O)[C@H]2[C@@H](c3ccc(C)cc3)N3C(=O)N(c4ccc(C(F)(F)F)cc4)C(=O)[C@@]3(CC)[C@H]2C1=O	-0.378% (inactive)	-7.19%		

SMILES	lipid storage change, negative = inhibition	cell number change	Potency	outcome
COC(=O)c1ccc(Cl)c(NC(=O)CN2CCN(C)CC2)c1		-16%	25.9 µM (active)	
Cn1c(=O)n(CC(=O)O)c(=O)c2c1nc1n2CCCN1Cc1ccccc1	-23.5% (inactive)	6.57%		
O=C(Cc1cccc(C(F)(F)F)c1)NCc1cccnc1	-11.2% (inactive)	16.2%		
Cc1ccc(S(=O)(=O)NCC(=O)OCc2cc(=O)oc3c(C)c(C)ccc23)cc1C	13.6% (inactive)	11.5%		
CC(=O)N1CCN(S(=O)(=O)c2c(C)n(C)c(=O)n(C)c2=O)CC1	-16.5% (inactive)	5.18%		
CC(C)=C(NC(=O)c1ccccc1)C(=O)NC(Cc1ccccc1)C(=O)O (configuration not stated)		-15%	1.16 µM (active)	
Cc1cccc(OCC(=O)NCc2cc(C)nc3ccccc23)c1	5.62% (inactive)	-5.05%		
COc1ccc(Br)cc1CN(C)C(=O)c1ccc2c(c1)NC(=O)C(C)S2 (configuration not stated)	4.83% (inactive)			
COc1ccc(CCNC(=O)CN2C(=O)c3ccccc3S2(=O)=O)cc1	0.948% (inactive)	8.78%		
Cc1ccc(NC(=O)CC(NC(=O)c2ccccc2Cl)c2ccccc2)nc1 (configuration not stated)	-13.8% (inactive)	12.3%		
CC(C)N(Cc1nnc(-c2ccc(Cl)cc2)o1)C(=O)c1cc2ccccc2o1	11.5% (inactive)	-8.15%		
Oc1ccc(-c2nc(-c3ccc(O)c(O)c3)cs2)cc1		-11.8%	0.0116 µM (active)	
Cc1ccc2sc(NC(=O)CN3C(=O)c4ccccc4C3=O)nc2c1C	19.1% (inactive)	-0.832%		
Cn1c(Cn2c3ccccc3c3ccccc32)n[nH]c1=S	2.12% (inactive)	-6.36%		
Clc1cccc(Cl)c1NC1=NCCC1	-9.95% (inactive)	6.79%		
Cc1ccccc1NCN1C(=O)C2CCC(C)(C1=O)C2(C)C (configuration not stated)	-4.09% (inactive)	-11.4%		
COc1cc(/C=N/NS(=O)(=O)c2ccccc2)ccc1OS(=O)(=O)c1ccc(C)cc1	8.09% (inactive)	20.6%		
O=c1c(Cl)c(NCc2ccccc2Cl)cnn1C12CC3CC(CC(C3)C1)C2		-8.24%	13 µM (active)	
COc1ccc(C(=O)OC(C(=O)c2ccccc2)c2ccccc2)cc1 (configuration not stated)	-14.1% (inactive)	-12.3%		
O=[N+]([O-])c1cc(C(F)(F)F)ccc1NCCCCNS(=O)(=O)c1ccc(Cl)cc1		-16.8%	25.9 µM (active)	
Cc1ccc2nc3c(c(Nc4ccccc4)c2c1)CCC3	3.77% (inactive)			
CCN=C1S/C(=C/c2ccc(-c3ccc(Cl)cc3C(=O)O)o2)C(=O)N1CC	-0.481% (inactive)			
COc1ccc(-c2[nH]ncc2CN(C)C(C)c2cccs2)c(F)c1 (configuration not stated)	2.81% (inactive)	8.77%		
